Compound activity deposited in PubChem by National Center for Advancing Translational Sciences (NCATS).
IMPase cell inh: cell-permeable inhibitors of inositol monophosphatase (IMPase). P97697. CHO-M1 cells, IP1 accumulation, HTRF TR-FRET ratio. inhibition (IP1 accumulation), % at 46.1 µM. 120,000 tested, under 10 active. AID 901; active means well fitted curve in the direction sought with a large enough effect in the signal ratio, not every such curve was filed as active; inconclusive means small, poorly fitted or top-dose-only effect, or a change in a side signal; inactive means no such curve, though single readings can be large or run the other way; the % refers to the signal ratio;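 further: cells stimulated with carbachol in lithium chloride buffer; plate controls were DMSO basal wells for no effect and reference inhibitor wells for full effect; higher means more IMPase inhibition seen as more IP1 and lower FRET ratio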
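Measured: the HTRF emission ratio (665/620 nm) plus the 620 nm donor channel, each fitted to the Hill equation to give AC50. Cells were CHO-M1 given compounds up to 46 uM and a 30 min carbachol stimulation at 37C.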
ALDH1A1 block: inhibitors of human aldehyde dehydrogenase 1A1 | P00352 | Purified ALDH1A1, NADH fluorescence, propionaldehyde substrate | Potency, µM (titrated, usually from 75.3 µM), without a hit: at the highest dose activity, negative = inhibition, usual class: inhibitors | 7.3% of 220,000 active; active means well fitted inhibition curve with a large enough effect, not every such curve was filed as active; inconclusive means small, poorly fitted or top-dose-only effect, or another doubt; inactive means no such curve, though single readings can be large or run the other way;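 further: potency means the concentration at half of the fitted maximal effect; plate controls were no enzyme wells and a reference inhibitor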
PNC assembly inh: inhibitors of perinucleolar compartment assembly. PC3M PTB-GFP, PNC prevalence imaging, 16 h; active compounds read low. activity change (PNC), negative = inhibition, % at 10 µM. 3.1% of 140,000 active;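 active means readout at or below -70, meaning at least 70% loss of cells showing the perinucleolar compartment, a nuclear body marking cancer cells; inconclusive means readout between -30 and a set limit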;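 further: plate controls were DMSO wells for no effect and camptothecin positive control wells for full effect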
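Read-out is percentage of cells bearing a perinucleolar compartment, from automated 20x imaging of fixed, Hoechst-stained PC3M PTB-GFP cells. Cells were seeded 4 h, then exposed 16 h to compound (23 nl of library stock) in duplicate plates.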
IMPase Li cell: cell-permeable IMPase inhibitors with lithium potentiation. CHO-M1 cells, IP1 TR-FRET (IP-One), carbachol + lithium. Potency, µM (series often up to 59.4 µM), for the others: top-dose activity, negative = IMPase inhibition, most hits filed as inhibitors. 0.35% of 210,000 active. AID 1457;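 further: IP1 builds up when IMPase is blocked and the TR-FRET signal falls; potency means the concentration at half of the fitted maximal effect; plate controls were basal vehicle for no effect and high inhibitor control for full effect; nearly all actives have a fitted effect of over 50% in size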
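CHO-M1, 2000 cells/well, 16–30 h culture; cpd + low Li+, 30 min 37C; lysis with d2-IP1/Eu-anti-IP1 Ab, 10 min RT; TR-FRET 665/620 ratio and 620 channel; AC50 via Hill.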
ALOX12 inhib: 12-hLO (ALOX12) enzyme inhibition. Potency, µM (doses to about 57.1 µM), inactives show top-dose activity change, negative = inhibition, most hits filed as inhibitors. purified 12-hLO, xylenol orange hydroperoxide absorbance. 0.12% of 150,000 active. AID 1452; further: potency means the concentration at half of the fitted maximal effect; nearly all actives have a fitted effect of over 55% in size
Target sequence (P18054 whole entry, looked up): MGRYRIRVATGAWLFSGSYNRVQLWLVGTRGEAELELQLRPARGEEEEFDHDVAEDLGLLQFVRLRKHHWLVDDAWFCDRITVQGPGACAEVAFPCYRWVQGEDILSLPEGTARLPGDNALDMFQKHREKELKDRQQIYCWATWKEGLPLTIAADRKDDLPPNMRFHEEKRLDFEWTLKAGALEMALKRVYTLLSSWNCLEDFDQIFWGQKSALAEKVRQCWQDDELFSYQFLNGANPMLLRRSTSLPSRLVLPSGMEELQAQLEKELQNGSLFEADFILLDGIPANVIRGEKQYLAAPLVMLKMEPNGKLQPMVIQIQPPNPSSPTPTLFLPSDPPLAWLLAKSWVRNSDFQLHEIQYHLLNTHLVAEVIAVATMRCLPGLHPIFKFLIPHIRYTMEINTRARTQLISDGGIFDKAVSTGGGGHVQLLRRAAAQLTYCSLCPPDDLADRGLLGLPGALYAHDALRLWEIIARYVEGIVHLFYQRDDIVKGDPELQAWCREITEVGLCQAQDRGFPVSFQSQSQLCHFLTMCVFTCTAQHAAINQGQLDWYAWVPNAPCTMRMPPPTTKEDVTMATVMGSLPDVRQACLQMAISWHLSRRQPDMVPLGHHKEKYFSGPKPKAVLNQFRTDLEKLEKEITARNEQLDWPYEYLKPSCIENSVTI
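Purified human 12hLO (150 nM), preincubated 15 min with compound, then 40 uM arachidonic acid for 30 min, room temperature, Hepes pH 7.0 with 0.01% Triton X-100. Hydroperoxide detected by ferrous iron/xylenol orange; 573/405 nm absorbance ratio gives reaction progress.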
HPGD block: blocks human HPGD enzyme activity; P15428; purified HPGD, NADH fluorescence kinetic, PGE2 substrate; Potency, µM, without a hit: top-dose activity change, negative = inhibition, most hits filed as inhibitors; 4.3% of 150,000 active; AID 894; active means well fitted inhibition curve with a large enough effect, not every such curve was filed as active; inconclusive means small, poorly fitted or top-dose-only effect, or another doubt; inactive means no such curve, though single readings can be large or run the other way; further: potency means the concentration at half of the fitted maximal effect
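NADH formation kinetics: reaction with 30 uM PGE2 and 1 mM NAD+ (final), 20 nM enzyme, Tris-HCl pH 8 with Tween 20, after 15 min compound preincubation at room temperature. Fluorescence change, last versus first of five reads.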
* = called active by the depositor; ? = inconclusive; · = no result given; ! = not confirmed by another sample; [ ] = remark or other dose. The list is not random: actives were taken first. Their share in the collection is about 11%. Unless noted, the call rests on the fitted dose curve; in most records, active means well fitted curve in the direction sought with a large enough effect; inconclusive means small, poorly fitted or top-dose-only effect, or another doubt; inactive means no such curve, though single readings can be large; an effect the other way counts as inactive or inconclusive. Unless noted, on the % scale 0 is the no-effect control and ±100 the full control effect.

SMILES | IMPase cell inh | ALDH1A1 block | PNC assembly inh | IMPase Li cell | ALOX12 inhib | HPGD block
C=C1C(O)C2OC3(CCC(/C=C/C(C)C4CC(C)=CC5(OC(CC(C)(O)C(=O)O)CCC5O)O4)O3)CCC2OC1C(O)CC(C)C1OC2(CCCCO2)CCC1C (configuration not stated) | · | 3.4%[2.48 µM] | · | 9.5% | 2.3%[0.00818 µM] | -1.6%
Cc1ccc(NC(=[OH+])c2cc3ccccc3cc2O)c(C)c1.Cc1ccc(NC(=[OH+])c2cc3ccccc3cc2O)c(C)c1.[Ni] | · | -19.6%[13.5 µM] | · | 6.8% | -25.7%[11.4 µM] | 1.78µM*
O=C1NC(=O)N(Cc2ccco2)C(=O)/C1=C/c1ccc(-c2cccc([N+](=O)[O-])c2)o1 | · | 7.08µM* | 18.6 | 4.1% | -14.3% | 5.01µM*
CC(C)[C@H](NC(=O)[C@H](CCC(=O)O)NC(=O)[C@H](Cc1ccccc1)NC(=O)[C@H](C)NC(=O)[C@@H](N)Cc1ccc(O)cc1)C(=O)N[C@H](C(=O)NCC(N)=O)C(C)C | · | 6.7% | · | 17.6% | · | ·
Cc1ccc(/C=C2/C(=O)NC(=O)N(CCc3ccc(F)cc3)C2=O)o1 | 2.3 | 5.62µM* | ? | -3.1%[38.3 µM] | ? | 3.55µM*
CC(=O)NNc1ccccc1 | · | -5.1% | · | 21.4% | 5.3% | -2.4%
O=C(c1cc(C(=O)NCc2ccccc2)c(=O)n(Cc2ccccc2)c1)c1cc(Br)ccc1O | · | -14.1% | -21.7 | -1.2% | -2.0% | 10µM*
Nc1ccc(C2(c3ccc(N)cc3)CCCCC2)cc1 | · | 14.1µM* | · | 7.0% | · | ·
Cc1ccc(C(c2nnnn2Cc2ccccc2)N2CC=C(c3ccc(F)cc3)CC2)cc1 (configuration not stated) | 10.4 | 7.94µM* | 49.3 | 11.8%[38.3 µM] | -20.6% | -14.8%
COc1cccc(N2C(=O)NC(=O)/C(=C/c3ccc4c(c3)Cc3ccccc3-4)C2=O)c1 | · | ? | · | -9.5% | · | ·
CN[C@@H](CC(C)C)C(=O)N[C@@H]1C(=O)N[C@H](CC(N)=O)C(=O)N[C@@H]2C(=O)N[C@H]3C(=O)N[C@H](C(=O)N[C@H](C(=O)O)c4cc(O)cc(O)c4-c4cc3ccc4O)[C@H](O)c3ccc(c(Cl)c3)Oc3cc2cc(c3O[C@H]2O[C@@H](CO)[C@@H](O)[C@@H](O)[C@@H]2O[C@@H]2C[C@](C)(N)[C@H](O)[C@H](C)O2)Oc2ccc(cc2Cl)[C@@H]1O | 5.9[20.6 µM] | 0.1%[20.9 µM] | · | -1.1% | -2.6%[25.6 µM] | -6.8%
O[C@H]1CCCC[C@H]1N1CCC(c2ccccc2)CC1 | 3.2 | -7.9% | · | 19.1% | 1.6% | -6.9%
CCCCC/C=C\C/C=C\C/C=C\CCCCC(=O)NCCO | · | -1.2% | · | 3.0% | 2.1% | -2.8%
O=C(CNC(=O)c1cccs1)NCC(=O)OCC(=O)c1ccc([N+](=O)[O-])cc1 | · | 2.24µM* | · | 3.3% | · | ·
Cc1cc(/C=C2/C(=O)NC(=O)N(c3ccc(Br)cc3)C2=O)c(C)n1C | · | 5.0% | · | · | · | ·
Nc1nonc1C(=O)N/N=C/c1ccc([N+](=O)[O-])o1 | · | 12.6µM* | · | 4.9% | · | ·
COc1ccc(-n2c(-c3ccc(C)cc3)nc3ccccc3c2=O)cc1 | · | 7.94µM* | · | · | · | ·
Nc1nc(N)c(N=Nc2ccc([As](=O)(O)O)c(O)c2)c(N)n1 | · | 8.9%[13.5 µM] | · | 8.4% | 2.4%[11.4 µM] | -3.3%
Fc1ccc(NC2=NCCS2)cc1Cl | 4.1 | 7.0% | 35.0 | 23.9%[38.3 µM] | 1.7% | 12.6µM*
O=S1OCC2C(CO1)C1(Cl)C(Cl)=C(Cl)C2(Cl)C1(Cl)Cl (configuration not stated) | · | 3.0% | · | 6.5% | -1.2% | -4.2%
CC1=NN(c2ccccc2)C(=O)[C@@H]1N=Nc1ccc([As](=O)(O)O)c(O)c1 | · | 3.55µM* | · | 1.0% | -5.7%[11.4 µM] | -5.9%
c1ccc(-c2ccc(C(c3ccccc3)n3ccnc3)cc2)cc1 (configuration not stated) | · | 22.4µM* | -28.4 | 13.6% | -16.1% | ?
Cc1ccccc1C1=NCC(=O)N(CC(=O)NCc2ccco2)c2sc3c(c21)CCCC3 | 4.3 | 39.8µM* | -10.9 | 39.3%[38.3 µM] | -23.1% | 39.8µM*
O.O.[NH-]C1(C(=O)O)CCCC1.[NH-]C1(C(=O)O)CCCC1.[Ni+2] | · | -5.5%[13.5 µM] | · | -10.6% | -0.9%[11.4 µM] | -7.5%
CC[C@@]1(c2ccc(N)cc2)CCC(=O)NC1=O | -4.7[20.6 µM] | 1.8%[20.9 µM] | · | 4.5% | -1.9%[25.6 µM] | -11.0%
C=CCN1C(=O)NC(=O)/C(=C/c2cnc(SC)nc2)C1=O | 3.9 | 1.3% | -10.8 | 5.7%[38.3 µM] | -7.3% | -4.1%
O=C(NCc1ccccn1)c1ccccc1Cl | -4.2 | ? | 14.5 | 34.3%[38.3 µM] | 5.5% | 6.31µM*
